Most compounds without a hit are left out; they make up all but 27% or so of the library.
CYP2C19 activ = cytochrome P450 2C19 (human) activation; P33261; recombinant CYP2C19, luciferin-H EGE luminescence; stronger effect = higher value; 0 = fully inhibited enzyme, 1 = untreated enzyme; activation factor at 5 µM; 96,000 tested, under 10 active; AID 1025;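 active = activation factor of at least 2 at 5 µM in the primary screen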;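 also: 0 = wells with 2.5 mM tranylcypromine and 1 = vehicle-only wells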
sEH act = increases human soluble epoxide hydrolase activity | purified human sEH enzymatic activity, activator screen | 91,000 tested, 0.04% active | activation, % at 2 µM; in the data active = activation above about 37%
sEH inhibitor = blocks human soluble epoxide hydrolase activity; AID 707; P34913; inhibition, % at 2 µM; recombinant human sEH enzymatic activity assay; 91,000 tested, 0.34% active; in the data active = inhibition above about 80%
CYP2C19 inh = human CYP2C19 inhibition; CYP2C19 Supersomes, luciferin-H EGE luminescence, 30 min; inhibition, % at 5 µM; 96,000 tested, 21% active;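 active = CYP2C19 inhibition above a set limit at 5 µM in the primary screen, cut at about 50% in these data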;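 also: plate controls were negative control wells for no effect and 2.5 mM tranylcypromine positive control for full effect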
CYP2C9 act = CYP2C9 (human) activation; recombinant CYP2C9, luciferin-H conversion, luminescence; stronger effect = higher value; factor 1 = untreated enzyme, 0 = blocked; activation factor at 5 µM; 96,000 tested, 1.4% active; AID 1024;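 active = activation factor of 2 or more for CYP2C9 at a 5 µM dose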;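 also: 0 = sulfaphenazole-blocked wells and 1 = vehicle-only wells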
Target sequence (P11712 whole entry, looked up): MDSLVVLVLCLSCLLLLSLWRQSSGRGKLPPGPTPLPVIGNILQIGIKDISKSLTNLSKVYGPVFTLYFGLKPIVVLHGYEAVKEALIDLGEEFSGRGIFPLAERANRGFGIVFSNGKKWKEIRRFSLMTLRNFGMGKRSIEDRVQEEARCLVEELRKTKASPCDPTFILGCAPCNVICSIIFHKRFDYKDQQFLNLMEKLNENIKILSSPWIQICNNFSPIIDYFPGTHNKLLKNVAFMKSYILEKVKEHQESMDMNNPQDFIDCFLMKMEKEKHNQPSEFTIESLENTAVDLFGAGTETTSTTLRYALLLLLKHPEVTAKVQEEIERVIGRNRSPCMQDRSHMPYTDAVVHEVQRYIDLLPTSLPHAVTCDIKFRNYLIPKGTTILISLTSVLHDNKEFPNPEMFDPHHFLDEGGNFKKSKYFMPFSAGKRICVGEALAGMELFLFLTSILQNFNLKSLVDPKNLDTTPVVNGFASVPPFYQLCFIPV
CYP2C9 inh = human CYP2C9 inhibition; CYP2C9 Supersomes, luciferin-H conversion, luminescence; P11712; inhibition, % at 5 µM; 96,000 tested, 20% active;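 active = blocking of liver enzyme CYP2C9 beyond about 50% at 5 µM, limit read from the data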
* marks the source's active call; other numbers are inactive results; . = not tested or not shown.

SMILES	CYP2C19 activ	sEH act	sEH inhibitor	CYP2C19 inh	CYP2C9 act	CYP2C9 inh
O=S(=O)(NCCSc1ccccc1)c1cccs1	0.2	-2	4	80*	0.5	46
O=C(Nc1ccccc1)OC1C2CCC1C(N1CCCCC1)CC2 (stereo not given)	0.8	13	-12	18	0.9	13
COc1ccc(CNC(=O)C(c2ccc(C)o2)N(Cc2cccs2)C(=O)Cc2cccs2)cc1 (stereo not given)	.	-14	14	.	.	.
CCCCC(C(=O)NC1CCCC1)N(Cc1ccco1)C(=O)Cn1nnc(-c2ccc(F)cc2)n1 (stereo not given)	0.1	0	2	92*	0.1	92*
CC(C)(C)C(=O)/C=C/Nc1ccccc1O	1	-6	4	0	1	-2
CC1(C)NC(=O)N(CCOc2ccc3c(c2)CCC3)C1=O	0.3	.	.	72*	0.8	21
O=S(=O)(c1cccc2cccnc12)N1CCN(Cc2ccc3c(c2)OCO3)CC1	0.5	.	.	46	2.5*	-150
O=C(c1ccco1)N1CCN(S(=O)(=O)c2ccc(S(=O)(=O)NC3CC3)cc2)CC1	1	16	-16	4	0.8	20
Cc1ccc(-c2noc(-c3cccs3)n2)cc1	1	.	.	4	1.1	-7
Cc1nn(C)c(C)c1S(=O)(=O)N(CC(=O)N1CCc2ccccc21)c1ccc(C(C)C)cc1	0.4	10	-13	59*	0.3	74*
Cn1cc(Cl)c(C(=O)Nc2cccc(Cl)c2Cl)n1	0.5	-2	1	49	0.8	16
Oc1oc(-c2ccccc2)nc1C=NCc1ccccc1	0.2	8	-14	78*	0.3	69*
c1cc2c(c(NCc3ccncc3)c1)CCCC2	0	.	.	97*	0.2	82*
CN(c1ccccc1C(=O)N1CCN(c2ccccc2)CC1)S(C)(=O)=O	.	-6	9	.	.	.
CCOC(=O)c1[nH]c(C)c(C(=O)C(C)C)c1C	0.5	-8	8	51*	0.9	14
Cc1ccc2c(c1)N(CC(=O)NCc1cccnc1)C(=O)CO2	.	-2	5	.	.	.
Cn1c(SCC(=O)Nc2ccc3nc(SCC(=O)N4CCCC4)sc3c2)nnc1-c1ccccc1	0.8	-6	7	20	0.6	43
CCOC(=O)c1c(C)oc2ccc(O)cc12	0.9	-5	4	8	2.7*	-170
CCOC(=O)N1CCN(CC(=O)Nc2ccc(C)c(Br)c2)CC1	0.5	-20	22	51*	0.7	28
Oc1ccccc1-c1cc(-c2ccco2)[nH]n1	0.6	0	-2	38	0.5	51*
CCC1CCCCN1CCNC(=O)CCS(=O)(=O)c1ccc(Br)cc1 (stereo not given)	.	-12	13	.	.	.
CC#CCN(CC#CC)S(=O)(=O)c1ccc(-n2cnnn2)c(OC)c1	0.2	-2	2	84*	0.9	13
C=CCn1c(C)cc(C(=O)CSc2nnc3c(Cl)cc(Cl)cn23)c1C	0.2	2	-8	78*	1.9	-88
Cc1ccc(S(=O)(=O)N2CCN(C(=O)N(C)C)CC2)cc1C	0.4	4	-4	56*	1.7	-68
CC(C)Oc1ccc(C2c3c(oc4ccccc4c3=O)C(=O)N2CCCN2CCOCC2)cc1 (stereo not given)	0.5	11	-12	49	0.5	51*
SMILES	CYP2C19 activ	sEH act	sEH inhibitor	CYP2C19 inh	CYP2C9 act	CYP2C9 inh
O=C(NCc1nc2ccccc2[nH]1)c1ccc(Cl)c(S(=O)(=O)N2CCCC2)c1	0.3	-10	8	65*	0.5	45
COC(=O)C1CCN(C(=O)C(C)Oc2ccc(Cl)cc2Cl)CC1 (stereo not given)	0.1	19	-18	90*	0.8	18
Cc1ccccc1OCCN1C(=O)NC2(CCCc3ccccc32)C1=O (stereo not given)	0.6	21	-17	35	1.5	-54
CCOc1ccc(OCCN2C(=O)NC3(CCCc4ccccc43)C2=O)cc1 (stereo not given)	0.8	.	.	18	0.6	45
CCn1c(SCC(=O)Nc2ccccc2C)nnc1-c1ccccc1O	0.4	9	-4	57*	0.5	51*
C=CCn1c(SCCC)nc(O)cc1=O	1.1	-1	-3	-7	1	2
COc1ccc(NC(=O)c2sccc2SCc2cccc(C(F)(F)F)c2)cc1	0.5	18	-20	50*	0.3	69*
O=C(CN1C(=O)COc2ccccc21)Nc1ccc2c(c1)OCCO2	0.4	.	.	57*	0.7	33
c1ccc(N2CCN(c3ccccc3)C2c2cccs2)cc1	0.5	-8	6	52*	1.1	-7
COC(=O)CSc1nc(N2CCCCC2)c2c(c1C#N)CCCC2	0.3	9	-9	68*	0.1	90*
CN(C)c1ccc(C2N(c3ccc(F)cc3)C(=O)C3CCCN32)cc1 (stereo not given)	0.6	1	3	36	0.7	30
Cc1c(NC(=O)C(C)N2CC(C)OC(C)C2)c(=O)n(-c2ccccc2)n1C (stereo not given)	1.1	-3	1	-8	1.1	-8
CCCC(=O)Nc1cc(-c2nn(C)c(=O)c3ccccc23)ccc1N1CCCCC1	.	-5	10	.	.	.
Cc1ccccc1OCC(=O)NC(=S)Nc1ccc2c3c(cccc13)CC2	1.1	1	-2	-5	1.1	-12
COc1ccc(N(CC(=O)NCc2ccco2)S(=O)(=O)c2c(C)nn(C)c2C)cc1	0.3	-4	6	75*	0.8	20
COc1ccc(CCN=CC2=C(O)CCCC2=O)cc1OC	1.1	-2	2	-10	1.1	-12
Cc1cc(/N=C/C=C2\N(C)c3ccccc3C2(C)C)n(CCC#N)n1	0.4	10	-7	55*	0.6	41
CCOCC(=O)Nc1cccc(Br)c1	0.8	-4	4	16	1	-4
CC(C)N(Cc1nc(-c2ccccc2)no1)S(=O)(=O)c1ccccc1	0.4	-8	8	58*	0.3	68*
COc1ccc(OC)c(S(=O)(=O)N2Cc3ccccc3CC2C(=O)O)c1 (stereo not given)	0.9	12	-7	12	0.9	8
COC(=O)c1ccccc1NC(=O)N1c2ccccc2CC1C (stereo not given)	0.9	-1	5	12	0.8	22
CCOc1ncccc1C(=O)OCC(=O)c1c(N)n(C)c(=O)n(C)c1=O	1	.	.	-5	1.3	-34
CCOC(=O)c1c(C)n(C)c2ccc(OCC(O)Cn3nc(C)cc3C)cc12 (stereo not given)	0.2	-8	3	78*	0.3	74*
CCOc1ccccc1C1CC(=O)Nc2c1c(=O)n(C)c(=O)n2C (stereo not given)	0.6	11	-12	45	0.5	46
COc1ccc(C2=CC(=O)OC3(CCCCC3)O2)cc1	0.1	-10	14	95*	0.1	88*
CC(=O)OC(C)(C)C#CCN1CCCC1	1.1	-13	13	-10	1.1	-11
